The structures appear in SMILES notation. Out of some 420,000 compounds screened, about 50,000 (12%) were called active. Another 26% or so got no clear call; they are omitted. This excerpt belongs to a sample that is enriched for actives. Unmarked numbers belong to inactive results. Calls follow the shape of the dose curve; as a rule, active = well fitted inhibition curve with a large enough effect; inconclusive = small, poorly fitted or top-dose-only effect; inactive = flat fitted curve, though single readings scatter.

These results are taken from PubChem BioAssay AID686979 (National Center for Advancing Translational Sciences (NCATS), 2013).
% is scaled to controls: 0 for no effect and ±100 for the full control effect; potency is read from the fitted curve at half-maximal effect.

A short description of the assay: qHTS for Inhibitors of human tyrosyl-DNA phosphodiesterase 1 (TDP1): qHTS in cells in presence of CPT. Also: nearly all actives have a fitted effect of over 55% in size. The settings on record: chicken DT40 Tdp1-/-;hTDP1 cells + 20 nM CPT, ATP luminescence, 48 h; series mostly up to 46.2 µM; activity change, negative = growth inhibition: at the top concentration. In a few lines:
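Cell growth measured by CellTiter-Glo luminescence after a minimum 48 h, 37 C compound exposure with 20 nM CPT in Tdp1-knockout DT40 cells stably expressing hTDP1, seeded 400/well; qHTS titration format.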
As for `CNP1(NC)=Nc2nn(-c3ccccc3)c(N)c2C(c2ccccc2)=N1`, the “activity change, negative = growth inhibition” value is -13.9%.
As for `Cc1cc2ccccn2c1C(C[N+](=O)[O-])c1c(F)cccc1Cl` (configuration not stated), the Potency is 18.4 µM (active).
With `O=C1/C(=C\c2ccc3c(c2)OCO3)N2CCC1CC2`, the “activity change, negative = growth inhibition” value was -25.1%.
Same read-out and setting: next, `COC(=O)C[C@H]1CC[C@H]2NC[C@@H](O)COC[C@@H]2O1`: 0.913%.
Regarding `COc1cc(Cl)ccc1Nc1ncc(C(=O)N2CCN(c3ccccc3OC)CC2)c2ccccc12`, the Potency was 14.6 µM (active).
For the molecule `CC(=O)c1ccc(OC(NC(=O)Cc2ccccc2)C(Cl)(Cl)Cl)cc1` (configuration not stated), the “activity change, negative = growth inhibition” value was -22.9%.
As for `COc1ccc(CCn2c(O)c(C=NC3CC3)c(=O)[nH]c2=O)cc1OC`, the “activity change, negative = growth inhibition” value is -22.4%.
Still for that read-out and setting: next, `COc1ccc(-c2nn(CCC#N)cc2C(=O)Nc2ccc(C(C)=O)cc2)cc1`: -15.6%; `Cc1ccc(S(=O)(=O)N(C)c2ccc(C(=O)NCC3(N(C)C)CCCCC3)cc2)cc1`: -16.2%.
With `CCOc1cccc(=NC2CCCCC2)c2c(C)[nH]c(C)c12`, the Potency is 5.8 µM (active).
For the molecule `CCOC(=O)c1c(N)n(CCN2CCOCC2)c2nc3ccccc3nc12`, the “activity change, negative = growth inhibition” value was -6.44%.
With `CCCCCn1c(=O)c(C(=O)NCc2ccccn2)c(O)c2ccccc21`, the Potency was 20.6 µM (active).
Take `COC(=O)C1=C(c2ccc(OCc3ccccc3)cc2)C[C@@H]2CC[C@H]1N2C(=O)NCc1cccc(F)c1`: the Potency was 25.9 µM (active).
On the same count and under the same terms, next, `CCC1(C)CC(CCNCc2ccc(N(C)C)cc2)(c2ccc(F)cc2)CCO1` (configuration not stated): 16.4 µM (active); `COC(=O)C1=C(c2ccccc2)C[C@@H]2CC[C@H]1N2C(=O)N1CCCCC1`: 5.8 µM (active).
Regarding `COC1CC(OC2CC[C@@]3(C=O)C4CC[C@]5(C)C(C6=CC(=O)OC6)CC[C@@]5(O)C4CC[C@]3(O)C2)OC(C)C1O` (some centres not stated), the Potency was 1.3 µM (active).
On to `Fc1cccc(F)c1CN1CCN(Cc2c(F)cccc2F)CC1`, for which the “activity change, negative = growth inhibition” value is 2.75%.
The same measure, in the same setting: next, `C=CCn1c(O)c(/C=N/N2CCOCC2)c(=O)[nH]c1=S`: -0.159%.
On the same count and under the same terms, the value for `CN1C2C=C(N(C(=O)c3ccc(Cl)cc3)c3ccccc3)CC1CC2` (configuration not stated) was -11.7%.
Same read-out and setting: next, `CCCCC/C=C\C/C=C\C/C=C\CCCCCCC(=O)NCCO`: 0.621% [at 4.12 µM]; `CN(C)/C=C(\C=[N+](C)C)c1[nH]ncc1[N+](=O)[O-]`: 2.42%; `Cc1c(Oc2cc(NN3CCCCC3)c([N+](=O)[O-])cc2[N+](=O)[O-])cccc1[N+](=O)[O-]`: -26.6%.
